Measurements taken from ChEMBL document CHEMBL5724796, “Tm Shift (DSF) assay results for EUbOPEN Chemogenomics Library” (2024).
Non-standard residues stand in square brackets, D forms with d. Residues, ends and D or L forms follow the SMILES beside them. *: point of attachment. Benzoyl(4-tBu) = CC(C)(C)c1ccc(C(=O)*)cc1; Lys(Et2) = CCN(CC)CCCC[C@H](N)C(=O)O

Tests used:
Conditions in all cases: Compound concentration 20.0 uM
[1] = biological target: Tyrosine-protein kinase ABL1 (Homo sapiens) (UniProt P00519)
[2] = biological target: Bromodomain-containing protein 4 (Homo sapiens) (UniProt O60885)
[3] = biological target: Cyclin-dependent kinase 2 (Homo sapiens) (UniProt P24941)
[4] = biological target: Casein kinase I isoform delta (Homo sapiens) (UniProt P48730)
[5] = biological target: Glycogen synthase kinase-3 beta (Homo sapiens) (UniProt P49841)
[6] = biological target: Mitogen-activated protein kinase 1 (Homo sapiens) (UniProt P28482)
[7] = biological target: T1, Aurora kinase A (Homo sapiens) (UniProt O14965)
T1 sequence (whole entry): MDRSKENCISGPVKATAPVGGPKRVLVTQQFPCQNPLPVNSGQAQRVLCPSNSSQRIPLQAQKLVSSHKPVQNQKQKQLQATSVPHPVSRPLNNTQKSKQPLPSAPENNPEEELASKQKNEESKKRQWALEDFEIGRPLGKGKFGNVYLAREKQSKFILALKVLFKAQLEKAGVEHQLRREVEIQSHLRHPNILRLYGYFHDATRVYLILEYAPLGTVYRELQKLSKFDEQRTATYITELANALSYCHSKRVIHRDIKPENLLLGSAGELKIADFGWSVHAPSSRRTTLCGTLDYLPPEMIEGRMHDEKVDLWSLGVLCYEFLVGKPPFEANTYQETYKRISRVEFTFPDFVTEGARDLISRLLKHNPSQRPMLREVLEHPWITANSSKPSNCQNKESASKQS

[8] = biological target: T2, Transcription intermediary factor 1-alpha (Homo sapiens) (UniProt O15164)
T2 sequence (whole entry): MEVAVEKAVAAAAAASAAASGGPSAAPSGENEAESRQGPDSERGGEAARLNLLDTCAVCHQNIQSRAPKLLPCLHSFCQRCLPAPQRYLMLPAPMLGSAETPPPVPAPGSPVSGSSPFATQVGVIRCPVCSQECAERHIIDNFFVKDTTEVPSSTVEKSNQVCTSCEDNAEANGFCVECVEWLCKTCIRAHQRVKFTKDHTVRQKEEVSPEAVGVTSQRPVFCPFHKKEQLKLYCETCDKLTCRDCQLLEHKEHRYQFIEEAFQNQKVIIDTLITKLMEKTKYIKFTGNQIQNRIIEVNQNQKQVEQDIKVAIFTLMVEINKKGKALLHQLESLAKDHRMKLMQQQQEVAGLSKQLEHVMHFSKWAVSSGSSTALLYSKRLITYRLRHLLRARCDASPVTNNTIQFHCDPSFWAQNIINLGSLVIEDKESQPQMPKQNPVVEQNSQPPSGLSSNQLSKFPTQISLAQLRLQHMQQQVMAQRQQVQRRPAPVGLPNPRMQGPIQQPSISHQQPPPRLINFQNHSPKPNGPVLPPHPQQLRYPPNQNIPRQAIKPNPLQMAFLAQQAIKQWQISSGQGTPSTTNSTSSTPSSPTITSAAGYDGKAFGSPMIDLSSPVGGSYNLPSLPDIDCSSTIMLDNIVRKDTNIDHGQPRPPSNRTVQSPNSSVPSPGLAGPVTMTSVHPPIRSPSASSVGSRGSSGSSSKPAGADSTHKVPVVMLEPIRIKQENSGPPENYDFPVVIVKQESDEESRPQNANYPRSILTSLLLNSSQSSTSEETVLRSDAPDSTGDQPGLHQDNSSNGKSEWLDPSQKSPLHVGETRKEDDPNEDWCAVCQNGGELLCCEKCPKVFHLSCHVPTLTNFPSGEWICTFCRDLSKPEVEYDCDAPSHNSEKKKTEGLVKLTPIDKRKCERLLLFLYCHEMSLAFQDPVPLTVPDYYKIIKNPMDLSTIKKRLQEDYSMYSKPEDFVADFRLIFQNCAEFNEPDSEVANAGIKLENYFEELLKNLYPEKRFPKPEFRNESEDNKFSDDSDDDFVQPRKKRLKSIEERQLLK

Sequence of Tyrosine-protein kinase ABL1 (Homo sapiens) (P00519 whole entry): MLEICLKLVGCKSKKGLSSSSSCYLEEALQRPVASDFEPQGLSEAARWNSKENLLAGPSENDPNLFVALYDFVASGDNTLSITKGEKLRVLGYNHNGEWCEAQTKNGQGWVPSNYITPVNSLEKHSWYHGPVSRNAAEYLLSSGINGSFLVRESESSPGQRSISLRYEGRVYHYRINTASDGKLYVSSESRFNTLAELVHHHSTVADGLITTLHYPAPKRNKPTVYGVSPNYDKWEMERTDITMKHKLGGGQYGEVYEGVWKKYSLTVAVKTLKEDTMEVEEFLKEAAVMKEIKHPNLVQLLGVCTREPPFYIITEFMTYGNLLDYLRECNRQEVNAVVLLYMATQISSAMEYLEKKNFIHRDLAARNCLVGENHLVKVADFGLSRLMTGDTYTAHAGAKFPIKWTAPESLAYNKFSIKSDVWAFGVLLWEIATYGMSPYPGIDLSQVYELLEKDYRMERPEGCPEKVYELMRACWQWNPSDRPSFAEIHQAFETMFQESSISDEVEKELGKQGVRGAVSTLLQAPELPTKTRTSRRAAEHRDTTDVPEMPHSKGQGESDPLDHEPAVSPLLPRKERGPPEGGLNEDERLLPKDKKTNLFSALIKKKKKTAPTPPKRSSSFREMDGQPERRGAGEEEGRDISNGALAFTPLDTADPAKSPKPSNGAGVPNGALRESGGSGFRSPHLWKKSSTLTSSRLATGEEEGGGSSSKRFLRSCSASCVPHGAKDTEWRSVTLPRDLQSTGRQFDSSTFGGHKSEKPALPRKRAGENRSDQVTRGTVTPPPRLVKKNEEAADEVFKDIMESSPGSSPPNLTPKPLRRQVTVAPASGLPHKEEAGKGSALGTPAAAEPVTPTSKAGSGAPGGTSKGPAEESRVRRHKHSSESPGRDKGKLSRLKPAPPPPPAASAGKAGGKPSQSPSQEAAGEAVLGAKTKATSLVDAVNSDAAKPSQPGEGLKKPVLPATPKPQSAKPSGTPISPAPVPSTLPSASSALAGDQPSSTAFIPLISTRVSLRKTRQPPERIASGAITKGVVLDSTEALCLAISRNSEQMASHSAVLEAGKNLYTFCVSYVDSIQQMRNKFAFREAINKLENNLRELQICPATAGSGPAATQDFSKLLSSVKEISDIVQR
Sequence of Casein kinase I isoform delta (Homo sapiens) (P48730 whole entry, looked up, canonical isoform): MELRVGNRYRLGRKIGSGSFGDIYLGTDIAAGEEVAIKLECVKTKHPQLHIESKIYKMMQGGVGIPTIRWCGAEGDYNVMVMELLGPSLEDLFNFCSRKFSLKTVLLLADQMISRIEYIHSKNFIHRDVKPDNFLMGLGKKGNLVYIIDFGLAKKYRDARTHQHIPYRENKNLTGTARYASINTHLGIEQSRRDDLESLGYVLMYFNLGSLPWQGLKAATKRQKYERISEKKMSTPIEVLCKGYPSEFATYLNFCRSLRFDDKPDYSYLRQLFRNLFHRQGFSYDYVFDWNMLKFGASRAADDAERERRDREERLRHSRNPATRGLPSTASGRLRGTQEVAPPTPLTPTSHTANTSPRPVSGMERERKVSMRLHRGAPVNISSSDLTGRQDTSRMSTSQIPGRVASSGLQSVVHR
Sequence of Mitogen-activated protein kinase 1 (Homo sapiens) (P28482 whole entry): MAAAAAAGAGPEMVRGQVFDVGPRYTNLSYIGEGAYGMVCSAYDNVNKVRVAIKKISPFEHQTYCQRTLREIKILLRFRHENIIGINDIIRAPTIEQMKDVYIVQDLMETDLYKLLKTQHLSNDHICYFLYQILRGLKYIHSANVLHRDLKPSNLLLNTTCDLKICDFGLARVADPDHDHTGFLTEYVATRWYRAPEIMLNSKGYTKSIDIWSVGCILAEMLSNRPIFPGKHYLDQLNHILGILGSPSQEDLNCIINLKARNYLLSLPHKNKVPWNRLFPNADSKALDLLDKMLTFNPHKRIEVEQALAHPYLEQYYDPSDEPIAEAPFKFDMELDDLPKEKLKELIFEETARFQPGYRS
Sequence of Glycogen synthase kinase-3 beta (Homo sapiens) (P49841 whole entry, looked up): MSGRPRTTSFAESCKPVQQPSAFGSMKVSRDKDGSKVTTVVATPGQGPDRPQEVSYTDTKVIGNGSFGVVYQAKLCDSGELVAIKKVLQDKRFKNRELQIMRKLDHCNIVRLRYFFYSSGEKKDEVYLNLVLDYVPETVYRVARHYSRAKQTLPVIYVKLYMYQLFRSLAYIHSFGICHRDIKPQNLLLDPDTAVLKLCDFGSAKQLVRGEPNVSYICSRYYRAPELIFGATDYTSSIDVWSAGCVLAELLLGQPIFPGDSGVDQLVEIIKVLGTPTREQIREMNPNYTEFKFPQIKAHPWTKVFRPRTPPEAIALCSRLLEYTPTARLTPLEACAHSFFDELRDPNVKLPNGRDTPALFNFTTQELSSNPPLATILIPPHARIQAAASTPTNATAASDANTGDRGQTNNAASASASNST

SMILES | ΔTm [1] [°C] | ΔTm [2] [°C] | ΔTm [3] [°C] | ΔTm [4] [°C] | ΔTm [5] [°C] | ΔTm [6] [°C] | ΔTm [7] [°C] | ΔTm [8] [°C]
CN(CCCN1c2ccccc2CCc2ccccc21)CC(=O)c1ccc(Cl)cc1 | -0.37 | -0.08 | 0.04 | -0.19 | -0.11 | 0.76 | -1.35 | 0.15
O=C(O)CCNC(=S)NCCCC[C@H](NS(=O)(=O)c1cccc(F)c1)C(=O)N[C@@H](Cc1c[nH]c2ccccc12)C(=O)NC1CCC1 | 0.2 | -3.5 | -0.16 | -0.24 | -0.19 | 0.22 | -2.13 | -1.96
CCNC(=O)NCCSC[C@H]1O[C@@H](n2cnc3c(N)ncnc32)[C@H](O)[C@@H]1O | 0.85 | -1.51 | 0.53 | 0.63 | -0.36 | -1.34 | -0.19 | -1.13
N[C@H](C(=O)O)[C@H](OCc1cccc(NC(=O)c2ccc(C(F)(F)F)cc2)c1)C(=O)O | 0.24 | -3.61 | -0.09 | -0.32 | -0.8 | 0.12 | -2.5 | 0.13
CC(C)(C)C1CCN(C(=O)n2ncc(C(O)(c3ccccc3)c3ccccc3)n2)CC1 | -2.72 | -5.41 | -2.83 | 0.67 | -5.44 | 0.52 | -4.85 | -0.34
CS(=O)(=O)c1ccc(Oc2cc(F)cc(C#N)c2)c2c1[C@H](O)[C@H](F)[C@@H]2F | 0.05 | 2.78 | 0.17 | -0.33 | -0.61 | 0.64 | -2.09 | 1.99
COc1cc(-c2cn(C)c(=O)c3cnccc23)cc(OC)c1CN(C)C | 0.4 | -1.71 | 0.82 | -0.03 | 0.26 | 0.18 | -1.01 | 0.87
O=C1c2ccccc2C(=O)c2oc(-c3ccc(F)cc3)nc21 | 0.01 | -1.84 | -0.07 | -0.12 | -0.33 | 0.17 | -2.4 | -0.61
Nc1ncnc2c1c(I)cn2[C@@H]1O[C@H](CO)[C@@H](O)[C@H]1O | 2.62 | -1.63 | 5.37 | 6.51 | 3.65 | 1.9 | 1.18 | 0.89
CCN(CC)CCCC[C@H](NC(=O)[C@H](CC(C)C)NC(=O)[C@H](C)NC(=O)[C@H](Cc1ccccc1)NC(=O)c1ccc(C(C)(C)C)cc1)C(=O)N[C@@H](CO)C(=O)OC ({Benzoyl(4-tBu)}-FAL[Lys(Et2)]S-OMe) | 0.51 | -1.71 | -0.26 | 0.5 | -1.01 | 0.31 | -1.22 | -1.11
Cc1ccnc(NS(=O)(=O)c2ccc(NC(=O)Nc3ccc(S(=O)(=O)Nc4nccc(C)n4)cc3)cc2)n1 | 0.29 | -0.01 | 0.44 | -0.62 | -1.11 | 0.44 | -1.78 | 2.1
CC(C)c1ccc(C(=O)N=C(N)N)cc1S(C)(=O)=O | 0.77 | -2.81 | 0.03 | -0.25 | -0.76 | 0.04 | -2.37 | -0.41
CNCc1ccc(-c2cc3cc(F)cc(C(N)=O)c3o2)cc1 | 0.6 | -0.09 | 1.2 | 0.55 | 0.51 | 0.83 | -1.29 | 0.67
CCC(NC(=O)C(CC(C)C)NC(=O)OCc1ccccc1)C(=O)C(=O)NCCCN1CCOCC1 (stereo unspecified) | 0.13 | -2.44 | -0.24 | 0.08 | -1.31 | -0.33 | -0.93 | -1.35
CC(C)C(=O)SCCCCCCC(=O)Nc1nc(-c2ccccc2)cs1 | 0.63 | -1.46 | 0.18 | 0.04 | 1.11 | -0.16 | -0.57 | -0.48
CC(C)c1cnc(CSc2cnc(NC(=O)C3CCNCC3)s2)o1 | 0.26 | -1.43 | 6.28 | 1.43 | 7.03 | -0.12 | 3.08 | -0.84
CCN(C(=O)c1cc(F)ccc1Oc1cncnc1N1CC2(CCN(C[C@H]3CC[C@H](NS(=O)(=O)CC)CC3)CC2)C1)C(C)C | 0.7 | -2.35 | 0.16 | -0.01 | -0.74 | 0.48 | -2.26 | 0.24
Cc1nnn(C)c1-c1cnc2c3cc4cnn(C)c4cc3n([C@H](c3ccccc3)C3CCOCC3)c2c1 | 0.34 | 22.9 | -0.73 | 0.09 | -1.29 | 0.17 | -2.95 | 0.06
CCn1c(=O)c(C)cn(Cc2nnc(-c3ccc(F)c(O)c3F)s2)c1=O | 0.41 | -1.52 | -0.07 | 0.26 | 0 | -0.2 | -0.34 | -0.63
O=C(NO)c1ccc(CN(c2cnccn2)c2cnccn2)cc1 | 0.4 | -1.6 | -0.02 | 0.05 | -1.38 | -0.44 | -0.32 | -1.38
O=C(c1cc(Cc2n[nH]c(=O)c3ccccc23)ccc1F)N1CCn2nc(C(F)(F)F)nc2C1 | 0.72 | -2.42 | 0.1 | -0.28 | -0.21 | 0.61 | -2.34 | -0.51
CCCOc1cccc(Oc2cc3c(cc2NS(=O)(=O)c2cccc(C(=O)NCCOCCOCCOCC(=O)N[C@H](C(=O)N4C[C@H](O)C[C@H]4C(=O)NCc4ccc(-c5scnc5C)cc4)C(C)(C)C)c2)n(C)c(=O)n3C)c1 | 0.11 | -8.44 | -3.98 | 0.83 | -4.03 | 0 | -2.91 | -3.82
